Among the data in the supplement of paper PMC8866396 are cell viability values, retold here.

One assay concerns IL-6-GFP PC-9GR. Briefly: cell viability (CCK-8 OD) relative to DMSO control (fraction of control); higher = more viable cells. The following applies: compound concentration: 10 uM; treatment time: 48 h. An outline of the steps: (§1)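 PC-9 and PC-9GR lung cancer cells overexpressing IL-6-GFP from a lentiviral construct were plated at 3000 cells/well in 96-well plates. Each compound from a purchased 510-compound library was added at a final 10 μM for 48 h, with a parallel plate set used for GFP imaging. Viability was measured by CCK-8 absorbance and expressed as each well's optical density divided by the vehicle (DMSO) control well, from two independent replicates.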

For another assay, the system named is IL-6-GFP PC-9. Described as above. The settings on record: compound concentration: 10 uM; treatment time: 48 h. The essentials: as §1

± gives the standard deviation of the averaged measurements.

`Cc1ccc(-c2cc(C(F)(F)F)nn2-c2ccc(S(N)(=O)=O)cc2)cc1` [Celecoxib]: the cell viability in the assay on IL-6-GFP PC-9GR came out at 1.13 ± 0.057; with IL-6-GFP PC-9 it was 1.09 ± 0.051.
Regarding `Cc1cc2c(C(N)=O)cccc2n1-c1nc2c(c(NCc3ccccc3)n1)COCC2`, the cell viability with IL-6-GFP PC-9GR was 0.204 ± 0.1; in the assay on IL-6-GFP PC-9, 0.261 ± 0.0057.
Consider `COc1c2ccoc2cc2oc(=O)ccc12` [Bergapten], for which the cell viability in the assay on IL-6-GFP PC-9GR was 0.902 ± 0.041; with IL-6-GFP PC-9, 0.8378 ± 0.0073.
`CNCc1ccc(-c2[nH]c3cc(F)cc4c3c2CCNC4=O)cc1.O=P(O)(O)O`: the results for the cell viability in the assay with IL-6-GFP PC-9GR and in the assay with IL-6-GFP PC-9 were 0.93 ± 0.16 and 1.05 ± 0.15, respectively.
Regarding `CC(C)CC(NC(=O)C(Cc1ccccc1)NC(=O)c1cnccn1)B(O)O` (configuration not stated) [Bortezomib (PS-341)], the cell viability worked out at 0.105 ± 0.11 in the assay with IL-6-GFP PC-9GR and 0.14 ± 0.057 in the assay on IL-6-GFP PC-9.
With `Cc1ccc(-c2ncc(Cl)cc2-c2ccc(S(C)(=O)=O)cc2)cn1` [Etoricoxib], the cell viability worked out at 0.855 ± 0.092 in the assay with IL-6-GFP PC-9GR and 1.21 ± 0.029 in the assay on IL-6-GFP PC-9.
Regarding `COC(=O)c1cc(OC)c2c(c1-c1c(C(=O)OC)cc(OC)c3c1OCO3)OCO2` [Bifendate], the cell viability was found to be 1.19 ± 0.22 in the assay with IL-6-GFP PC-9GR and 1.25 ± 0.027 in the assay on IL-6-GFP PC-9.
As for `CCC(Nc1ncnc2[nH]cnc12)c1nc2cccc(F)c2c(=O)n1-c1ccccc1` (configuration not stated) [Idelalisib (CAL-101, GS-1101)], the figures for the cell viability in the assay with IL-6-GFP PC-9GR and with IL-6-GFP PC-9 were 1.27 ± 0.14 and 0.858 ± 0.15, respectively.
`CC(=O)Nc1ccc(CC(=O)O)cc1` [Actarit]: the cell viability with IL-6-GFP PC-9GR was 1.61 ± 0.35; in the assay with IL-6-GFP PC-9, 1.15 ± 0.07.
As to `CN(C)c1nc(N(C)C)nc(N(C)C)n1` [Altretamine], the cell viability was determined as 1.25 ± 0.047 with IL-6-GFP PC-9GR and 1.06 ± 0.036 in the assay with IL-6-GFP PC-9.
On to `COc1cc2c(Nc3ccc(Br)cc3F)ncnc2cc1OCC1CCN(C)CC1` [Vandetanib (ZD6474)], for which the cell viability worked out at 0.578 ± 0.024 in the assay with IL-6-GFP PC-9GR and 0.551 ± 0.059 in the assay on IL-6-GFP PC-9.
`S=P(N1CC1)(N1CC1)N1CC1` [Thiotepa]: the results for the cell viability with IL-6-GFP PC-9GR and in the assay on IL-6-GFP PC-9 were 1.02 ± 0.074 and 0.977 ± 0.074, respectively.
For `O=C(/C=C/C=C/c1ccc2c(c1)OCO2)N1CCCCC1` [Piperine], the cell viability stood at 1.33 ± 0.093 with IL-6-GFP PC-9GR and 1.47 ± 0.33 with IL-6-GFP PC-9.
As for `CC(=O)Nc1ccc(OC(=O)c2ccccc2OC(C)=O)cc1` [Benorylate], the cell viability in the assay with IL-6-GFP PC-9GR was found to be 1.54 ± 0.41; in the assay on IL-6-GFP PC-9, 1.13 ± 0.046.
Turning to `Cc1c(-c2ccc(-c3ccccc3F)cc2)nc2ccc(F)cc2c1C(=O)O` [Brequinar], the cell viability in the assay on IL-6-GFP PC-9GR was 0.402 ± 0.11; with IL-6-GFP PC-9 it was 0.42356 ± 0.00032.
The matching figures for `O=C(c1ccc(F)c(F)c1Nc1ccc(I)cc1F)N1CC(O)(C2CCCCN2)C1` (configuration not stated) [Cobimetinib (GDC-0973, RG7420)]: 0.7146 ± 0.0029 and 0.115 ± 0.15.
Take `CNC(=NC#N)NCCSCc1nc[nH]c1C` [Cimetidine]: the cell viability in the assay on IL-6-GFP PC-9GR was 1.56 ± 0.74; in the assay with IL-6-GFP PC-9, 1.15 ± 0.23.
Turning to `CC1CC2C(C(O)CC3(C)C2CCC3(O)C(=O)COC(=O)CCC(=O)O)C2(C)C=CC(=O)C=C12` (configuration not stated) [Methylprednisolone hemisuccinate], the cell viability in the assay on IL-6-GFP PC-9GR was determined as 0.848 ± 0.037; with IL-6-GFP PC-9 it was 0.911 ± 0.24.
The matching figures for `COc1cc2nccc(Oc3ccc(NC(=O)C4(C(=O)Nc5ccc(F)cc5)CC4)cc3)c2cc1OC.O=C(O)CC(O)C(=O)O` [Cabozantinib malate (XL184)]: 0.81 ± 0.13 and 0.958 ± 0.062.
The matching figures for `CC(C)(O)CNc1nc(Nc2ccnc(C(F)(F)F)c2)nc(-c2cccc(C(F)(F)F)n2)n1` [Enasidenib (AG-221)]: 1.25 ± 0.65 and 1.03 ± 0.018.
The matching figures for `Cc1ccc(C(C)C)c(O)c1` [Thymol]: 0.9 ± 0.16 and 1.08 ± 0.2.
As for `Nc1nc(N)c2nc(-c3ccccc3)c(N)nc2n1` [Triamterene], the cell viability came to 0.591 ± 0.14 with IL-6-GFP PC-9GR and 0.842 ± 0.038 in the assay with IL-6-GFP PC-9.
The matching figures for `Cc1cccc(N(C)C(=S)Oc2ccc3ccccc3c2)c1` [Tolnaftate]: 1.38 ± 0.047 and 0.8891 ± 0.0065.
As to `Cc1nnc(C(C)C)n1C1CC2CCC(C1)N2CCC(NC(=O)C1CCC(F)(F)CC1)c1ccccc1` (configuration not stated) [Maraviroc], the cell viability in the assay with IL-6-GFP PC-9GR is 1.3 ± 0.033; with IL-6-GFP PC-9, 0.945 ± 0.17.
`C=CCC1/C=C(\C)CC(C)CC(OC)C2OC(O)(C(=O)C(=O)N3CCCCC3C(=O)OC(/C(C)=C/C3CCC(O)C(OC)C3)C(C)C(O)CC1=O)C(C)CC2OC` (configuration not stated) [Tacrolimus (FK506)]: the results for the cell viability in the assay with IL-6-GFP PC-9GR and in the assay on IL-6-GFP PC-9 were 1.14 ± 0.079 and 1.34 ± 0.11, respectively.
In the case of `CN(C)C(=O)COC(=O)Cc1ccc(OC(=O)c2ccc(NC(=N)N)cc2)cc1.CS(=O)(=O)O` [Camostat Mesilate], the cell viability in the assay on IL-6-GFP PC-9GR was 0.986 ± 0.098; in the assay with IL-6-GFP PC-9, 1.13 ± 0.049.
`CC12C=CC(=O)C=C1CCC1C3CC(O)C(O)(C(=O)CO)C3(C)CC(O)C12F` (configuration not stated) [Triamcinolone]: the values for the cell viability in the assay on IL-6-GFP PC-9GR and with IL-6-GFP PC-9 were 1.06 ± 0.13 and 0.805 ± 0.086, respectively.
Turning to `CCc1nc(C(N)=O)c(Nc2ccc(N3CCC(N4CCN(C)CC4)CC3)c(OC)c2)nc1NC1CCOCC1` [Gilteritinib (ASP2215)], the cell viability in the assay with IL-6-GFP PC-9GR worked out at 0.333 ± 0.021; in the assay on IL-6-GFP PC-9, 0.315 ± 0.11.
With `C=CC1=C(C)c2cc3nc(cc4[nH]c(cc5[nH]c(cc1n2)c(C)c5C=C)c(C)c4CCC(=O)O)C(CCC(=O)O)=C3C` [Protoporphyrin IX], the cell viability was found to be 0.345 ± 0.26 in the assay on IL-6-GFP PC-9GR and 0.995 ± 0.17 with IL-6-GFP PC-9.
For the molecule `CN1CCC(=C2c3ccccc3C=Cc3ccccc32)CC1.Cl` [Cyproheptadine hydrochloride], the cell viability with IL-6-GFP PC-9GR worked out at 0.784 ± 0.082; in the assay on IL-6-GFP PC-9, 1.07 ± 0.17.
Regarding `CCCCCCCCc1ccc(CCC(N)(CO)CO)cc1` [Fingolimod], the cell viability is 0.513 ± 0.18 with IL-6-GFP PC-9GR and 0.924 ± 0.37 in the assay on IL-6-GFP PC-9.
